Tests used:
Experiment in all cases: log2 ratio of Biotin-Ahx-Ub-VS probe labelling (fragment/DMSO); higher = less target engagement (more negative = stronger competition), active = hit call of the paper (q ≤ 0.05, log2 ratio ≤ -1)
Conditions in all cases: compound concentration: 200 uM; treatment time: 3 h
USP34 = USP34 (UniProt Q70CQ2)
Outline: (§1)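 Labelled DUBs from HEK293T lysate were NeutrAvidin-enriched, digested with LysC and trypsin, and run by diaPASEF LC-MS/MS. Before that, each 495 µg sample in Tris/CHAPS/IGEPAL buffer with protease inhibitors was treated in triplicate with fragment at 200 µM or vehicle for 3 h, then with Biotin-Ahx-Ub-VS at 0.5 µM final for 1 h. Values are average log2 ratios of fragment over vehicle by unpaired t-test, based on global-median-normalised Spectronaut label-free quantities from proteins with ≥2 unique peptides.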

USP36 = biological target: T1, USP36 (UniProt Q9P275)
T1 sequence (whole entry): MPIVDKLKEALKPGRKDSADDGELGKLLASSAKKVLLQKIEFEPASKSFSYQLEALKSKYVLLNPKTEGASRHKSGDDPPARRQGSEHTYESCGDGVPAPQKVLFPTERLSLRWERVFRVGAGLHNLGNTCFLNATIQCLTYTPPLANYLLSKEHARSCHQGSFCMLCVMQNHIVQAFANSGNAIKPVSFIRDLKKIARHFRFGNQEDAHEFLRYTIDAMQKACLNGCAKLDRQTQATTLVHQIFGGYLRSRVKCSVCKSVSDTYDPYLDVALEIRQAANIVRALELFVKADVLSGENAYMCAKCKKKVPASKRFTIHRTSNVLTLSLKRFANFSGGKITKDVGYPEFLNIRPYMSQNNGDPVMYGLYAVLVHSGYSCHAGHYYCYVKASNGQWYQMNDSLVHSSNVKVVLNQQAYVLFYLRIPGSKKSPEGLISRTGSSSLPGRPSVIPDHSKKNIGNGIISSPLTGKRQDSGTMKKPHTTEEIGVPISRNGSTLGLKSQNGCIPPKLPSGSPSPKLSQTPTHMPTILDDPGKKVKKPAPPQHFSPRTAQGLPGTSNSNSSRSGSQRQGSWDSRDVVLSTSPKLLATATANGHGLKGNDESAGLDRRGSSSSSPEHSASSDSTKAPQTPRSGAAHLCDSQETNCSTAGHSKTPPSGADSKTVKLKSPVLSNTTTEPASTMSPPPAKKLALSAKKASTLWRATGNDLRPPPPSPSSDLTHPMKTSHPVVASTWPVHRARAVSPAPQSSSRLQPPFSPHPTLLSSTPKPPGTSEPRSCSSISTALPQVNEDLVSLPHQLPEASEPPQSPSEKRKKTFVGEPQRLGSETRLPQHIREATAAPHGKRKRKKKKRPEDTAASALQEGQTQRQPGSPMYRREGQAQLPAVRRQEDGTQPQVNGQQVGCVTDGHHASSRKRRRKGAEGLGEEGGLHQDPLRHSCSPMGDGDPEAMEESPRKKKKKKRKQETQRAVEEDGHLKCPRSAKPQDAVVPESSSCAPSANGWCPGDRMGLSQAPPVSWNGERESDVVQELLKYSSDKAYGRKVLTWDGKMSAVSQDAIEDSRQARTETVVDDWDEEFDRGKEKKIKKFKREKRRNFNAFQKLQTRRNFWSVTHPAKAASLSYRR
Outline: as §1

USP38 = biological target: T2, USP38 (UniProt Q8NB14)
T2 sequence (whole entry): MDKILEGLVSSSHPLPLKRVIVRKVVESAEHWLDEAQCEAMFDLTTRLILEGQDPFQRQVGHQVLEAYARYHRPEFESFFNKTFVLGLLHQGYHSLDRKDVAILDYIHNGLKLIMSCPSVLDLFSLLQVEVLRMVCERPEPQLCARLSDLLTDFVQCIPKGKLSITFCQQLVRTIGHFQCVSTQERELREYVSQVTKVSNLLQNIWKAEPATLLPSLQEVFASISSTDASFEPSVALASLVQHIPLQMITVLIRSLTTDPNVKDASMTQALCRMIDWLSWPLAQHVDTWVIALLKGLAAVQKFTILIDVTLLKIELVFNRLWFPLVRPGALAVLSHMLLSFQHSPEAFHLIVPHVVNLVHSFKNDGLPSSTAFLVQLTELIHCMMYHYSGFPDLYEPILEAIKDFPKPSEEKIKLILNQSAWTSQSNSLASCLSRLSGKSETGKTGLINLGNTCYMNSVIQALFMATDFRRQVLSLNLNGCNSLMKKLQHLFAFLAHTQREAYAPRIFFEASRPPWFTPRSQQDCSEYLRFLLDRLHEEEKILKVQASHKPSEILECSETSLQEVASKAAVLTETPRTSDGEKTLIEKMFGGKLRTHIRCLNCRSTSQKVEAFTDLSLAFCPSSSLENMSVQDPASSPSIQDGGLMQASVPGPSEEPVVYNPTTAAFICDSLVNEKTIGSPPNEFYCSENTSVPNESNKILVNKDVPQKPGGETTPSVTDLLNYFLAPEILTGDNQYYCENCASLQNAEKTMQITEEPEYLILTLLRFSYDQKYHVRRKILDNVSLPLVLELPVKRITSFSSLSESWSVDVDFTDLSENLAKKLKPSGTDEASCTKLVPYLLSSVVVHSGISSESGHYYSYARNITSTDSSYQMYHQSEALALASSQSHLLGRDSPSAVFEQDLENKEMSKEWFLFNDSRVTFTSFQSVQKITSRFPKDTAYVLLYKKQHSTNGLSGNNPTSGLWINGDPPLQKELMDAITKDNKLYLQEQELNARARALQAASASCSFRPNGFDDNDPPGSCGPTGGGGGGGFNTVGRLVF
Outline: as §1

USP39 = biological target: T3, USP39 (UniProt Q53GS9)
T3 sequence (whole entry): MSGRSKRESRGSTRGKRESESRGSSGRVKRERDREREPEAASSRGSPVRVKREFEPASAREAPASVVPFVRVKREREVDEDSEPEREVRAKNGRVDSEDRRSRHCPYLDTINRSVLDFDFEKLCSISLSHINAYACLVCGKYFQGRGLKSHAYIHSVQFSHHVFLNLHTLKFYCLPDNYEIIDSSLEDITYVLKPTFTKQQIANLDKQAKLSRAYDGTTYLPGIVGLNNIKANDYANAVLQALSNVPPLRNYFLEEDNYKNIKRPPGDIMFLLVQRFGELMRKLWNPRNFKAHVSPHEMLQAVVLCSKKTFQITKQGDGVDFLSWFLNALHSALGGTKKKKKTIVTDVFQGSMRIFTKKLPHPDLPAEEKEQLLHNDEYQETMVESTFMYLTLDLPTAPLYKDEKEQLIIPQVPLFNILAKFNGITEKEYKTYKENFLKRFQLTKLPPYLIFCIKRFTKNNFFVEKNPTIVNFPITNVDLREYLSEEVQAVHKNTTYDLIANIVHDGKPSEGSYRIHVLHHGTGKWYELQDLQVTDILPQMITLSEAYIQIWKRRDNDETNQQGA
Outline: as §1

USP4 = biological target: T4, USP4 (UniProt Q13107)
T4 sequence (whole entry): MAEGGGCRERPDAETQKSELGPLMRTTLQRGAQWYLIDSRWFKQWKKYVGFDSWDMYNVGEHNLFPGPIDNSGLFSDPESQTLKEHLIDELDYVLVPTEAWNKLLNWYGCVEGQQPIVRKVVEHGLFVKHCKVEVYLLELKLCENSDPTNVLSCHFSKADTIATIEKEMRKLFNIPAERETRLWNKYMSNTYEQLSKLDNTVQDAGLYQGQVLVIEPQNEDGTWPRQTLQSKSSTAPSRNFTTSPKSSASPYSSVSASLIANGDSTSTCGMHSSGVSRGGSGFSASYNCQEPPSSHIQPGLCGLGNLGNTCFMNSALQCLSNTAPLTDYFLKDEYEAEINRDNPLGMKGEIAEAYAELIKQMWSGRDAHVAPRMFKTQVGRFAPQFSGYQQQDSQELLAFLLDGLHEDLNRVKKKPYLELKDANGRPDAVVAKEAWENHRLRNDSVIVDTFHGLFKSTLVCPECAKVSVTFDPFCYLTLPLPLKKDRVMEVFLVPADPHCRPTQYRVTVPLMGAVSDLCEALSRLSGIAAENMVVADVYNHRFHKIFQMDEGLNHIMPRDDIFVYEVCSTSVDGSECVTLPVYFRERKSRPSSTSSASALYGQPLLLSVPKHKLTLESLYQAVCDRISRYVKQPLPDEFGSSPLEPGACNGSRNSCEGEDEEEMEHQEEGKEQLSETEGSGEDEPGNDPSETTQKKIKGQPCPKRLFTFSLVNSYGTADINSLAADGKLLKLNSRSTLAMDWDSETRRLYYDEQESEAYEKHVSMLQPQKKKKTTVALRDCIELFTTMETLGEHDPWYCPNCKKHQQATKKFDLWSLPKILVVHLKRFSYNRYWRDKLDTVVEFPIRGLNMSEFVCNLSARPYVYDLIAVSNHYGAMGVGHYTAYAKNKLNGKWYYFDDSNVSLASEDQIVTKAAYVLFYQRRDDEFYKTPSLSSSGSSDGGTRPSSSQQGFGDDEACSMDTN
Outline: as §1

Measured: log2 ratio of Biotin-Ahx-Ub-VS probe labelling

Sequence of USP34 (Q70CQ2 whole entry, the tested form may be a part): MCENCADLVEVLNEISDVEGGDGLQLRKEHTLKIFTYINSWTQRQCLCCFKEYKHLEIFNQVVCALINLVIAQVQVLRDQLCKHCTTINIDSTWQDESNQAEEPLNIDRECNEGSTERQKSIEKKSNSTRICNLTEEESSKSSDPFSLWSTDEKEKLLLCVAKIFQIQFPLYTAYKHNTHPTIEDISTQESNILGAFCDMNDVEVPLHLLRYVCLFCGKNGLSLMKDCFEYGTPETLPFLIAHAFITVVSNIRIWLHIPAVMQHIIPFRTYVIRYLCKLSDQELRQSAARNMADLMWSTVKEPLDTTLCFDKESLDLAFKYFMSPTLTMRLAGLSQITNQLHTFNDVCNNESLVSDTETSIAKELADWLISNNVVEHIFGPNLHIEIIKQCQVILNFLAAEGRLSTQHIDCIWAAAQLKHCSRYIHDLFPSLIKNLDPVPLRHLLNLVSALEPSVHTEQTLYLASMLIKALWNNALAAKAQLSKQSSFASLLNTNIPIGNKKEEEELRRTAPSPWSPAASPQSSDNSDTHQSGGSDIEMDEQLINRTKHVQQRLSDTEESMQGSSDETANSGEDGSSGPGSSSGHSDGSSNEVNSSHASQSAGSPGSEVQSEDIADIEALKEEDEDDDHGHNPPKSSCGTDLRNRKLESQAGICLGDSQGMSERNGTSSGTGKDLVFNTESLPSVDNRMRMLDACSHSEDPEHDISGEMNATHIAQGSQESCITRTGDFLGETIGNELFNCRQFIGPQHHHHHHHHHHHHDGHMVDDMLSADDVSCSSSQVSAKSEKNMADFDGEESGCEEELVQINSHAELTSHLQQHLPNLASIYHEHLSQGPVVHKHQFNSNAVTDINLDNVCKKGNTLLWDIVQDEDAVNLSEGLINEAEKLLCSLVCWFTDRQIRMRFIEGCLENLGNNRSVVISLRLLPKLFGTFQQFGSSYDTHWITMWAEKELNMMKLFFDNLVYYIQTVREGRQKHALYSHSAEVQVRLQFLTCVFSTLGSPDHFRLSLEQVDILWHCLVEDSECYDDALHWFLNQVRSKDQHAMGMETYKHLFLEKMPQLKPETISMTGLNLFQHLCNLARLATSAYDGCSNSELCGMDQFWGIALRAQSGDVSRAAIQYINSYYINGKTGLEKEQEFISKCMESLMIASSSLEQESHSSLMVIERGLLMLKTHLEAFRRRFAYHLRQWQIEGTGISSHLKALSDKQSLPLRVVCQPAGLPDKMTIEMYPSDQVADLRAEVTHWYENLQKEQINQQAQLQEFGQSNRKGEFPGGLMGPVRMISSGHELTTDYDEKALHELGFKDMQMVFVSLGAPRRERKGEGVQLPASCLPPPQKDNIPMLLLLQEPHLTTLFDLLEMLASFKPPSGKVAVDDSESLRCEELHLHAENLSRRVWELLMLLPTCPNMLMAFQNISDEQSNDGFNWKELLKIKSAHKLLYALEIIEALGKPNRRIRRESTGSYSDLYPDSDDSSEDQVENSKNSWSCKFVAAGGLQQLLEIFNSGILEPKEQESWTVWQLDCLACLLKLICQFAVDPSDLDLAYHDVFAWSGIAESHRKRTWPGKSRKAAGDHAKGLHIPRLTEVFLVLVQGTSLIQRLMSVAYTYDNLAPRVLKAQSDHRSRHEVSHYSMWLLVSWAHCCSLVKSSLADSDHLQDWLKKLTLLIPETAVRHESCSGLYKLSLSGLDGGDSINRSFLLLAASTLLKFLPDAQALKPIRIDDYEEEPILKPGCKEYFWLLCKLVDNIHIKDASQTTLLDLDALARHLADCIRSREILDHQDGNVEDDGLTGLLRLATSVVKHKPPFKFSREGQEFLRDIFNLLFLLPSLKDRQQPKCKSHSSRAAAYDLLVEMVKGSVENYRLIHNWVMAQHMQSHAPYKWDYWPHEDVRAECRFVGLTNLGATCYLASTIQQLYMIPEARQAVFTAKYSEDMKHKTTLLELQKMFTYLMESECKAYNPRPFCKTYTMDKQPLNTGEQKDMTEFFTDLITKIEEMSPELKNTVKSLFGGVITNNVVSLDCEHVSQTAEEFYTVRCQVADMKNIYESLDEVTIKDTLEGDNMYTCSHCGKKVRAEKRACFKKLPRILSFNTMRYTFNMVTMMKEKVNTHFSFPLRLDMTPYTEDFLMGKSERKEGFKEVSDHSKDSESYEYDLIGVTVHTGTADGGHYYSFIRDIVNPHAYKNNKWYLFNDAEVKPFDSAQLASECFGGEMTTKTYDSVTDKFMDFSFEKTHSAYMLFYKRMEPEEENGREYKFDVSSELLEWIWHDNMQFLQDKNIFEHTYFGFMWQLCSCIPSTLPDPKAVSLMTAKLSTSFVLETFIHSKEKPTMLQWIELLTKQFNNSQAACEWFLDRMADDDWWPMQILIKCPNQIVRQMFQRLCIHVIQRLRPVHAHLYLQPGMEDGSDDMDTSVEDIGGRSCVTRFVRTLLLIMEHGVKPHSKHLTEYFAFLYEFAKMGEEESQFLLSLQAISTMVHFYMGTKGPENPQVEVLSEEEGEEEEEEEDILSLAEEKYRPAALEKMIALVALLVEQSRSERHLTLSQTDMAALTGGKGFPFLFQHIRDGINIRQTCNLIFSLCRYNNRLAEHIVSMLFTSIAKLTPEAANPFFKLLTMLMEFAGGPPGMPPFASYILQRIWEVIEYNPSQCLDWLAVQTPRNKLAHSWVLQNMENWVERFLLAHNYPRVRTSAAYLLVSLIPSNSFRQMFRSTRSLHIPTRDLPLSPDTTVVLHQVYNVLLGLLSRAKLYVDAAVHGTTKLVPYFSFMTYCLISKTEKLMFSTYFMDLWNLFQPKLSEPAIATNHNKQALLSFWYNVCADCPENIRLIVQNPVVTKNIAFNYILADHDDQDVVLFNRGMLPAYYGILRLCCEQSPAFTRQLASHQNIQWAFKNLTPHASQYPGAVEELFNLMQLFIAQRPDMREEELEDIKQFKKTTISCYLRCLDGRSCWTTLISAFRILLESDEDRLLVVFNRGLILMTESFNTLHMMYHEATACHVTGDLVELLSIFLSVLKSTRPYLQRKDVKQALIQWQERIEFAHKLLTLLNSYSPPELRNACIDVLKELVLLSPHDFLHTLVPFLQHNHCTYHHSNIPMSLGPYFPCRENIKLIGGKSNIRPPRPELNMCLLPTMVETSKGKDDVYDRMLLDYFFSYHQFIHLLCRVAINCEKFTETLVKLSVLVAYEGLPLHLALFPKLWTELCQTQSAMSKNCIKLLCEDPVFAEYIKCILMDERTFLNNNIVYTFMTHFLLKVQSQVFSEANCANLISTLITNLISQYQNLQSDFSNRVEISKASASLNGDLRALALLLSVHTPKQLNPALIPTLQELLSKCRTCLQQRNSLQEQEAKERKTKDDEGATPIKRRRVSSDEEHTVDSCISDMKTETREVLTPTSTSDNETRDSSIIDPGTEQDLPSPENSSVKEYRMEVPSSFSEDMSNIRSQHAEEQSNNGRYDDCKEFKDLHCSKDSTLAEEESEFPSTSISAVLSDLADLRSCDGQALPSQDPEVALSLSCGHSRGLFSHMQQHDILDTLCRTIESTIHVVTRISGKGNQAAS

N#Cc1ccccc1N1CCN(C(=O)CCl)CC1
inactive: USP34 -0.549 | USP36 -0.232 | USP38 -0.312 | USP39 0.399 | USP4 -0.61

Reference: the supplement of paper PMC11732987, “Enantioselective OTUD7B fragment discovery through chemoproteomics screening and high-throughput optimisation” (Communications Chemistry, 2025)
